Assay results taken from PubChem BioAssay (NCI).
“And” between values parts separate entries of the source, which are not always exact repeats. Equal values may be shown once. The panel holds about 83,000 compounds, 20% with a hit somewhere; the sample as a whole holds those more often.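 Assay: single dose, 48 h. Readout: percent growth (0 = no net growth; negative = cell death). Active: <10.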 A number with no mark means an inactive call. The source made the active and inactive calls.

These compounds were tested on HL-60(TB) leukemia (assay: NCI-60 one-dose screen, 48 h (100 = growth as untreated, 0 = no growth, -100 = all killed)). Conditions: 10 µM unless noted.

| Structure (SMILES) | growth |
| --- | --- |
| COC(=O)c1ccc(=O)c2nc3/c(=C/O)c(O)cc(=O)c3[nH]c12 | 0.308% (active) |
| Nc1c(S(=O)(=O)O)cc(Br)c2c1C(=O)c1ccccc1C2=O | 103% and 91% |
| COc1ccc(-c2n[nH]nc2-c2cc(OC)c3c(c2OC)OCO3)cc1 | -23.2% (active) |
| Cc1cc(=O)[nH]c(O)c1C#N | 109% and 137% |
| CCc1ccc(Oc2c(-c3ccc(OCc4ccc(Cl)cc4)cc3O)n[nH]c2C(F)(F)F)cc1 | -6.99% (active) |
| Cn1c(-c2c(N)n(Cc3ccc(C(F)(F)F)cc3)c3nc(C#N)c(C#N)nc23)nc2ccccc21 | -54.6% (active) |
| OB(O)c1cccc(-c2nc3ccc4[nH]ncc4c3c3c2CCCC3)c1F | 32.1% |
| COc1ccc(C(=O)/C=C/c2cc3ccccc3[nH]c2=O)cc1 | 33.7% |
| Oc1c(Cl)cc(Cl)c2ccc(Cn3cc(-c4cc(F)cc(F)c4)nn3)nc12 | 2.85% (active) |
| C=C1CCC[C@]2(C)CCC[C@H](C)[C@@H](OC(C)=O)[C@@H]3OC(=O)C(=C)[C@@H]3C[C@H]1O2 | 41.8% |
| O=[N+]([O-])c1ccccc1/C=N\Nc1ccccc1 | 82.5% and 87.4% |
| CCCCCOC(=O)c1ccc(NC(=O)CNCC(C)C)cc1 | 84.6% |
| Cc1nc2ccccc2c2nnc(SCC(=O)N(Cc3ccccc3)c3ccccc3)n12 | 105% |
| CCn1c(Cc2ccccc2Nc2c(Cl)cccc2Cl)nnc1SCC(=O)Nc1ccccc1C(F)(F)F | 86.9% |
| O=C(O)c1ccc(-n2cc(CNc3ccc(Oc4ccccc4)cc3)c(-c3ccccc3)n2)cc1 | 92.5% |
| c1ccc(Nc2ccc(Nc3nc(-c4ccccc4)nc4ccccc34)cc2)cc1 | 87.1% |
| COc1ccccc1OC(=O)Oc1ccccc1OC | 101% and 98.4% |
| CCCCCCCCCCCCCCCc1cc(O)ccc1N | -45.5% (active) and -6.54% (active) |
| Cc1ccc(C(=O)NN)cc1 | 124% |
| COc1ccc(C2CC(c3ccc(Nc4nc(Nc5ccccc5)nc(Nc5ccccc5)n4)cc3)=NN2C(C)=O)cc1 (stereo not given) | 95.1% |

| Structure (SMILES) | growth |
| --- | --- |
| CC1(C)CC2(C)CC(=O)C1C(C(=O)O)C2C(=O)O (stereo not given) | 97.9% |
| CN1CCN(Cc2ccc(NC(=O)c3cnc(F)c(C#Cc4cnc(N)c5ncccc45)c3)cc2C(F)(F)F)CC1 | -9.84% (active) |
| O=C(Cn1cc(CN2CCCCCC2)nn1)Nc1ccc2c(ccn2Cc2ccccc2)c1 | 92.2% |
| CC[C@@H](C)/C=C(C)/C=C/C(O)=C1\C(=O)N[C@@H](Cc2ccc(OC(=O)[C@@](OC)(c3ccccc3)C(F)(F)F)cc2)C1=O | 8.34% (active) |
| CCOC(=O)CC(S(=O)(=O)c1ccccc1)S(=O)(=O)c1ccccc1 | 67.9% |
| O=C(CCc1nnc(CN(c2ccccc2)c2ccccc2)o1)c1nc2ccccc2[nH]1 | 84.1% |
| C[N+](C)=c1ccc2nc3c(cc(Nc4ccccc4)c4ccccc43)oc-2c1 | 25.8% |
| CC(=O)C(CO)C(=O)Nc1ccccc1 (stereo not given) | 100% |
| NS(=O)(=O)c1ccc(N2Cc3cc(Cl)ccc3OC3=C2C(=O)N(CC2CCCCC2)C3=O)cc1 | -35.9% (active) |
| COC(=O)c1cc(-c2ccc(OC)cc2)[nH]c1N/N=C/c1c(Cl)cccc1Cl | -44.9% (active) |
| CC(=O)N1C(=S)NC(=O)C1Cn1c(-c2ccccc2)nc2ccccc21 (stereo not given) | 98.9% |
| Cc1ccsc1-c1ccc2c(c1)COC2(CCCN(C)C)c1ccc(F)cc1 (stereo not given) | 23% |
| O=C1Nc2ccccc2/C1=C/c1cccn1CCCCn1c2ccccc2c(=O)c2ccccc21 | 60.2% |
| CNc1nnc2n(-c3ccccc3)c(=O)c3cnn(-c4ccccc4)c3n12 | 70.5% |
| COc1ccc(OC)c(NC=O)c1 | 62.2% |
| Cc1cc(N2CCCC2)nc(N(CCNc2ccnc3cc(Cl)ccc23)Cc2ccco2)n1 | -52.8% (active) |
| O=C1c2cc3c(cc2-c2c1c1cc(Cl)c(Cl)cc1c(=O)n2C[C@H](O)CO)OCO3 | -22.6% (active) |
| O=C(c1ccccc1)C(CN1CCCCC1)c1ccccc1 (stereo not given) | -43.7% (active) |
| Cc1ccc(C2=Nc3c(N)ncnc3NC(c3cccc(Nc4ccnc5cc(C(F)(F)F)ccc45)c3)C2)cc1 (stereo not given) | 0.514% (active) |
| O=[N+]([O-])C=C(c1ccccc1)c1ccccc1 | 60.2% |
